Experimental findings from ChEMBL document CHEMBL4513216, “Probing the Open Global Health Chemical Diversity Library for Multistage-Active Starting Points for Next-Generation Antimalarials” (ACS Infect Dis, 2020) are described below.

The structures appear in SMILES notation. Out of some 65,000 compounds screened, about 2,100 (3.2%) showed an effect of 50% or more. The median lay at about -52%. For the sample, strong results were picked, then their nearest neighbours and some compounds at random.

This experiment concerns Plasmodium falciparum. The experiment in a line: Screen against P. falciparum Asexual Blood Stage (ABS), at 5uM. In kind it is functional, Dd2. The settings on record: tested at 5 uM.
Turning to `CN(C)CCNC(=O)CCn1ncc2c(Cl)cccc21`, the INHIBITION is reported as 71%.
`N#CC1(C(=O)NCC2CCC3(CCNCC3)O2)CC1` (configuration not stated): the INHIBITION worked out at 22.6%.
With `COc1ccnc(CN2CCCC(CCc3ccccc3)C2)c1OC` (configuration not stated) the figure was 90.1%; with `CC(=O)c1cc(CC(=O)N2CCN(CCOc3ccccc3)CC2)cs1`, 7.62%.
With `O=C1N(Cc2ccccn2)C[C@H]2CN(C3CCC3)CCN12` the figure was -13.7%; with `NC(=O)CN1CCCN(C(=O)Cc2ccc(Br)cc2)CC1`, -114%; with `CN1CCC2(Cc3ccccc3NC2=O)C1` (configuration not stated), 8.23%.
With `CN1CC=C(c2noc(CCC(=O)N3CCc4ccccc4C3)n2)CC1` the figure was -27.1%; with `CN1CC=C(c2noc(CCC(=O)N3CCOCC3)n2)CC1`, -132%; with `CCc1ccc(CNCC2CCN(CCO)CC2)cc1`, 84.2%.
With `Cc1nc(C2(NCC(=O)NC(=O)NCc3cccs3)CCCCC2)no1`, the INHIBITION is recorded as -111%.
To `CNc1cc(C)nc(N2C[C@H](C3CC3)[C@@H](N)C2)n1` belongs 88.3%; to `COCCNc1c(C#N)c2c(c3nncn13)CN(C)CC2`, -128%.
Take `O=C1CC[C@@H]2[C@@H](CCN2Cc2ccncc2)N1c1ccccc1`: the INHIBITION came out at -11.8%.
To `O=C(CN1CCN(C(=O)Cc2ccc3c(c2)OCCO3)CC1)NC1CC1` belongs -148%; to `Cc1noc(C)c1CN1CCO[C@H]2[C@H](Oc3ccccn3)CC[C@@H]21`, -42.5%.
`COCC(=O)NC(C)Cc1cccc(Cl)c1` (configuration not stated): the INHIBITION stood at -14.8%.
With `CCN1CCN(C[C@@H]2CN(c3ncc(Cl)cc3F)C[C@@H]2CO)CC1` the figure was 92.2%; with `c1cc(CN2CCO[C@@H]3CNC[C@@H]32)cs1`, -38.5%; with `c1ccc(CN2CCCC[C@H]3CN(c4ncccn4)C[C@H]32)cc1`, 3.59%.
With `CC1=N[C@@]2(CC[C@@H]3CN(CC(C)C)C[C@@H]32)C(=O)N1` the figure was -40.1%.
With `OCCN1CCC(c2cncc(-c3cccc(Cl)c3)n2)CC1`, the INHIBITION was found to be 71.1%.
In the case of `O=C1CCC2(CCCN(C(=O)c3ccco3)CC2)N1` (configuration not stated), the INHIBITION was 40.8%.
With `CCC[C@H]1CN(S(=O)(=O)c2c(C)noc2C)C[C@@H]1N` the figure was 82.5%; with `COCC(O)CN(C)c1ccnc2cc(Br)ccc12` (configuration not stated), 94.4%; with `c1ccc(OCC2C[C@@H]3[C@@H](C2)OCCN3Cc2ccoc2)nc1` (some centres not stated), 12%.
Regarding `CC(C)(C)NC(=O)CNc1ccc(C#N)c(C(F)(F)F)c1`, the INHIBITION is given as -31.3%.
With `O=S(=O)(c1ccc(Cl)cc1)N1C[C@@H]2CCN[C@@H]2C1` the figure was 82%; with `COc1cnc(N2CC(N3CCOCC3)C2)nc1-c1ccnn1C`, 75.3%; with `Cc1ncc(CN2C[C@H]3CC(OCc4ccccc4)C[C@H]3C2)cn1` (some centres not stated), -74.6%.
As to `Cc1cccc(CN2CC[C@@H]3[C@@H]2CCN3C(=O)c2cnoc2C)n1`, the INHIBITION was -26.9%.
To `O=C(Cn1ccc2ccc(Br)cc21)NC[C@@H]1CCCN2CCCC[C@H]12` belongs 79.3%.
On to `CC(C)NC(=O)N1CCOC2(CCNCC2)C1`, for which the INHIBITION is 16.9%.
`COCCCNC(=O)c1cn(C(C)(C)C)c2ncccc12`: the INHIBITION is recorded as -71.7%.
Consider `c1cc(CO[C@@H]2CN(Cc3ccoc3)[C@@H]3CCCO[C@@H]32)ccn1`, for which the INHIBITION is listed as -102%.
In the case of `c1cnnc(N2CCCC2CNc2ncnc3ccccc23)c1` (configuration not stated), the INHIBITION amounted to 81.1%.
To `CN1CCC(C2CCN(Cc3cccc(-n4cccn4)c3)CC2)C1` (configuration not stated) belongs 85.7%.
On to `Cn1cccc1C(=O)N1C[C@H]2CN(Cc3cccnc3)C[C@H]2C1`, for which the INHIBITION is on record as 31.3%.
To `c1cc(CN2CC[C@@H]3CN(c4cncnc4)C[C@@H]3C2)ccn1` belongs -49.4%; to `CS(=O)(=O)N1CCC(Nc2ccnc3ccc(Cl)cc23)CC1`, 88.6%.
In the case of `Fc1cnc(N2CCN3C[C@H](Oc4cccnc4)C[C@H]3C2)nc1`, the INHIBITION is on record as -61.4%.
For `Cc1ccc(C(=O)N2C[C@H]3CNC[C@H]3C2)cn1`, the INHIBITION is -104%.
To `O=C1Nc2ccccc2C12CCCN(Cc1ccncc1)C2` (configuration not stated) belongs -78.5%.
With `O=C(N[C@@H]1CN[C@@H]2CCCO[C@@H]21)c1cscn1`, the INHIBITION was 14%.
As to `CC[C@H]1CN2CC[C@H]1C[C@@H]2CNCc1cccc(C#N)c1`, the INHIBITION was determined as 34.8%.
With `O=C(N[C@H]1CN[C@H]2CCCO[C@H]21)c1ccno1` the figure was -87.2%; with `COc1cccc(CNC(C)Cn2cccn2)c1OC` (configuration not stated), -22.3%.
With `c1cnc(N2CCOCC3(CN(Cc4ccsc4)CCO3)C2)nc1` (configuration not stated) the figure was -62.3%; with `CCOc1cccc(CNC(C)c2ccc(-n3ccnc3)cc2)c1O` (configuration not stated), 75%.
With `COc1ccc(C(C)NCc2cscn2)cc1Cn1cccn1` (configuration not stated) the figure was 71.6%.
As to `CN1CCCC(c2cccc(-c3cccc(C(F)(F)F)c3)n2)C1` (configuration not stated), the INHIBITION was 73.7%.
To `Cc1c[nH]c(CN2CCC3(CCCN(Cc4ccc(F)c(F)c4)C3)C2)n1` (configuration not stated) belongs 80.3%; to `CCC[C@H]1CN(c2nc(CO)cs2)C[C@@H]1NC(=O)C1(COC)CC1`, 71.7%.
To `CN1CCCC(Cc2cncc(Br)c2)CC1` (configuration not stated) belongs -65%.
Consider `CCN1CCN(c2ccc(NC(=O)CC(C)C)c(C)c2)CC1`, for which the INHIBITION worked out at -6.8%.
For the compound `OCc1csc(N2CCCC(COc3cccc(F)c3)C2)n1` (configuration not stated), the INHIBITION worked out at 81.2%.
Take `COc1cc2nc(NCc3scnc3C)nc(N)c2cc1OC`: the INHIBITION was 89.8%.
To `CN1CCO[C@@H]2CN(S(=O)(=O)c3cccnc3)C[C@@H]2C1` belongs -79%; to `CC(=O)N1CCCC2(CN(Cc3ccncc3)CCO2)C1` (configuration not stated), -47.6%.
With `CCC(=O)NCC(=O)NC(Cc1ccccc1)c1sccc1C` (configuration not stated) the figure was 85.5%; with `Cc1ccc(CNC2CCN(CCc3ccncc3)CC2)cc1C`, 86.9%.
As for `Cc1cccc(CN2CCC(Cc3ccccc3F)CC2)n1`, the INHIBITION is 94%.
Take `CCc1ncc(CN2C[C@@H]3CC[C@H]2CN(C(=O)C2CCC2)C3)cn1`: the INHIBITION is -85.5%.
With `Cc1cc(CNc2nccc(N)n2)c2[nH]c(C)c(C)c2c1` the figure was 79.5%; with `CCN1CCC2(COCc3cnc(NCC4CC4)nc32)C1` (configuration not stated), 1.43%; with `Cc1ccc([C@]2(O)CC[C@H]3CN(Cc4ccccc4F)C[C@H]32)nc1`, 20.6%.
To `COc1ccc(CC(=O)N2CCN(Cc3ccco3)C[C@@H]2C)cc1` belongs -22.3%; to `C[C@H]1C[C@@H]2CCN(CC3CCOCC3)C[C@H]2O1`, -49.5%; to `CCc1ccc(C2c3nc[nH]c3CCN2Cc2nccn2CC)nc1` (configuration not stated), 90.1%.
`c1cnc(N2CCOCC3(CN(Cc4cc[nH]n4)CCO3)C2)nc1` (configuration not stated): the INHIBITION was -54.7%.
As to `CC1CN(CCc2ccncc2)CCO1` (configuration not stated), the INHIBITION was -107%.
To `CN1CCN(S(=O)(=O)c2ccc(Cl)c(Cl)c2)c2cnccc21` belongs 89.6%; to `CC(C)NC(=O)N1CCOC2(CNC2)C1`, -131%.
With `CS(=O)(=O)CCCNC1(c2ccc(Br)cc2)CCC1` the figure was 78.5%; with `Cc1ccc2c(n1)N(CCn1cccn1)CCN(CC1CC1)C2`, 77.6%.
As for `COc1ccc(-c2ccccc2CCN)c(OC)c1`, the INHIBITION is recorded as 81.6%.
With `Cc1ccc(CN(CCN(C)C)C(=O)Cc2cn3ccccc3n2)o1` the figure was -67.1%.
Consider `Cc1ccc(C(=O)N2C[C@H](N3CCOCC3)[C@@H]3OCCC[C@@H]32)cn1`, for which the INHIBITION was -62.2%.
With `O=C(Nc1cccnc1)[C@@H]1C[C@H]2OCC[C@H]2N(Cc2nccs2)C1` the figure was -80.7%; with `COc1c(CNCCc2c[nH]c3cc(F)ccc23)c(C(C)C)nn1C`, 59.7%.
With `O=C(Cc1cccc(F)c1)N1CCN2C[C@H](Oc3cncnc3)C[C@H]2C1` the figure was -93.1%.
Consider `c1cnc(N2CCCC3(CCN(Cc4ccncc4)C3)C2)nc1` (configuration not stated), for which the INHIBITION is -63.1%.
With `CCc1ncc(CN2CCC3(CCCN(CC4CCC4)C3)C2)cn1` (configuration not stated) the figure was 8.28%; with `CCCn1cc(C(=O)NCCCC(N)=O)c2ccccc21`, -75%.
In the case of `O=S(=O)(NC1CCC12CCN(CC1CC1)CC2)c1ccccc1` (configuration not stated), the INHIBITION is 71.2%.
With `N#CC1CCCN(c2nc(-c3ccccc3)nc3c2CCNCC3)C1` (configuration not stated) the figure was 79.9%.
Consider `CNC(=O)[C@@]12CCCN(c3ncccn3)[C@@H]1CN(C)C2`, for which the INHIBITION is listed as -69.8%.
Turning to `c1cncc(N2CC[C@@H]3CN(CC4CC4)C[C@@H]3C2)c1`, the INHIBITION was found to be 6.94%.
As for `N[C@H]1CN(CCOc2ccc(F)cc2)C[C@@H]1C1CC1`, the INHIBITION is 76.5%.
With `O=C(Nc1cccnc1)[C@H]1COC[C@H]2CN(C3CCCC3)C[C@H]21` the figure was 12.5%; with `CCS(=O)(=O)N1CCc2c(COC)cncc2C1`, -61.4%; with `Cc1ccc2nc(C)c(C)c(C(=O)N[C@H]3COC[C@@H]3N3CCCC3)c2c1`, -47.2%.
In the case of `c1cncc(CN2CCN3C[C@H](Oc4cncnc4)C[C@H]3C2)c1`, the INHIBITION is -155%.
With `CN1CCN(c2ccc(NC(=O)c3cccs3)c(C(F)(F)F)c2)CC1` the figure was 73.6%.
Turning to `c1cnn(C[C@@H]2C[C@@H]3CN(CC4CC4)CC[C@@H]3N2c2nccs2)c1`, the INHIBITION is reported as 89.9%.
Take `c1cncc(OC[C@@]23CCO[C@@H]2CCN(Cc2cccs2)C3)c1`: the INHIBITION stood at -5.17%.
To `CCc1ncc(C(=O)N2CC[C@H]3CC[C@@H](C2)N3C)cn1` belongs -3.55%.
